# Unmarked numbers belong to inactive results. No rule for the calls is given here.
# Tested on: Phorbol Ester
# Assay: CYP450 and receptor off-target profile – biochemical, Ricerca HitProfilingScreen, selectivity assay for GPR7 antagonist project, late-stage follow-up (AID 504401)
# Settings: Ricerca radioligand binding and CYP450 panel, at 10 µM, stronger effect = higher value
structure (smiles),measurement,value
COc1ccc(Oc2c(Cl)cnn(-c3cc(C)cc(C)c3)c2=O)cc1,inhibition,-15%

# — PubChem BioAssay AID504401 (The Scripps Research Institute Molecular Screening Center, 2011)
